# ELG1 DNA repair: ELG1-dependent DNA repair inhibition | HEK293T ELG1-luciferase reporter, luminescence, 16 h; DNA damage induced by 5-fluorouridine | Potency, µM (top dose mostly 46.1 µM), for inactives: at the top dose activity change, negative = inhibition, most hits filed as inhibitors | 2.3% of 330,000 active; also: % is scaled to controls: 0 for no effect and ±100 for the full control effect; nearly all actives have a fitted effect of over 55% in size
#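 Step one: seed 2,000 cells per well. Step two: pin-transfer compound or DMSO alongside 5-fluorouridine. Step three: incubate 16 hr, 37 °C, 5% CO2. Step four: add ONE-Glo, wait 30 min, read luminescence.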
# A549 tox: kills or reduces viability of A549 cells in Nrf2 counter-screen; A549 ARE-Fluc cells, CellTiter-Fluor viability, 18-24 h; Potency, µM (titrated, usually from 46 µM), inactives show at the top dose activity change, negative = cytotoxicity, hits mostly inhibitors; 0.16% of 390,000 active; also: % is scaled to controls: 0 for no effect and ±100 for the full control effect
#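 A549 ARE_Fluc cells in 5% FBS OPTI-MEM were exposed to compounds in concentration-response for 18-24 h at 37 deg C. Viability was read by CellTiter-Fluor fluorescence (Ex 405/Em 525) after 30 min, before the luciferase read.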
# Nrf2 ARE act: activates Nrf2 signaling; Potency, µM (top dose mostly 46.1 µM), inactives show at the highest dose activation, usual class: activators; AREc32 ARE-luciferase reporter (MCF7-derived line), luminescence, 24 h; AID 624171; 0.31% of 410,000 active; also: % of control where 0% means no effect; nearly all actives have a fitted effect of over 65% in size
#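 Luminescent ARE reporter assay in AREc32_Fluc cells: overnight plating at 37 deg C, 24 hr compound incubation, Steady-Glo added, 30 min RT before reading.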
# Nrf2 block: Nrf2 pathway inhibition; A549 ARE-Fluc reporter, luciferase luminescence, 18-24 h; 2.1% of 360,000 active; AID 504444; Potency, µM (series often up to 46 µM), inactives show at the highest dose activity change, negative = inhibition, hits mostly inhibitors; also: % is scaled to controls: 0 for no effect and ±100 for the full control effect; nearly all actives have a fitted effect of over 60% in size
#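 Nrf2 function is reported as luminescence of an ARE-controlled luciferase in A549 cells. Compounds were tested at several concentrations, and a CellTiter-Fluor read on the same wells flagged cytotoxicity.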
# Starred values were filed as active, the others as inactive; ? = inconclusive; · = not tested or not shown; [ ] = another dose, or the depositor's remark. Compounds with a hit are over-represented: about 3.7% of the library has one in this group of screens. Calls follow the shape of the dose curve; as a rule, active = well fitted curve in the direction sought with a large enough effect; inconclusive = small, poorly fitted or top-dose-only effect, or another doubt; inactive = no such curve, though single readings can be large; an effect the other way counts as inactive or inconclusive. Potency is read from the fitted curve at half-maximal effect.
SMILES,ELG1 DNA repair,A549 tox,Nrf2 ARE act,Nrf2 block
O=C1C2C3C=CC(O3)C2C(=O)N1N=Cc1cccc2ccccc12 (stereo not drawn),·,4%,5%,?
C=CCN1C(=O)N(CC=C)c2cccc3cccc1c23,-1%,1%,0%,-3%
CCOC(=O)c1c(NC(=O)/C=C/C(=O)O)sc(C)c1-c1ccc(C)c(C)c1,-9%,0%,?,-15%
CC(C)CC(NC(N)=O)C(=O)Nc1ccc(Oc2ccccc2)cc1 (stereo not drawn),?,2%,0%,-17%
O=C(COC(=O)c1cccs1)Nc1ccccc1[N+](=O)[O-],9%,6%,11µM*,4%
CCc1cccc2c(C(=O)COC(=O)c3ccc([N+](=O)[O-])s3)c[nH]c12,-2%,21µM*,19%,?
CC(=O)c1c(C)[nH]c(C(=O)OCC(=O)N2CCN(S(=O)(=O)c3ccc(C)cc3C)CC2)c1C,18µM*,-14%,-1%,?
O=C(NCc1ccccc1)c1csc(-c2cccnc2)n1,5.8µM*,-4%,-1%,?
Cc1cccc(N2CCN(S(=O)(=O)c3ccc4oc(=O)c5ncn(C)c5c4c3)CC2C)c1 (stereo not drawn),·,15%,4%,8%
Cc1cccc(N/C=C/C(=O)c2cccs2)c1C,?,-4%,?,?
Nc1ccc(-c2nc3ccccc3s2)cn1,?,-6%,13%,?
COc1cccc(C2=NOC(C(=O)Nc3cc(C)nn3-c3ccccc3)C2)c1OC (stereo not drawn),23µM*,-17%,-2%,-15%
CCOc1ccc(NC(=O)c2ccc(F)c(S(=O)(=O)N(CC)Cc3ccccc3)c2)cc1,·,-11%,-1%,·
CC1Cc2cc(S(=O)(=O)CCC(=O)Nc3ccc(Cl)cc3F)ccc2N1C(=O)C1CC1 (stereo not drawn),·,1%,1%,13µM*
Cn1c(=O)c2c(SCc3cccnc3)nc(CC(C)(C)C)nc2n(C)c1=O,?,-28%,-1%,?
CC1(C)Cc2c(c(N3CCOCC3)nc3sc(C(=O)Nc4ccc(Cl)cc4)c(N)c23)CO1,0.92µM*,7%,0%,-3%
O=C(c1ccc(CSc2nc3ccncc3n2Cc2cccc(F)c2)cc1)N1CCCCC1,·,-12%,0%,23µM*
Cc1nc(C)c(NC(=O)OC(C)C)cc1NC(=O)OC(C)C,-2%,0%,-1%,-1%
CC(C)(CNc1ccc([N+](=O)[O-])cc1C#N)N1CCOCC1,-13%,-17%,0%,-5%
CC1CCC(C(C)C)C(OC(=O)Cn2c(-c3ccc(Cl)cc3)[n+](C)c3ccccc32)C1 (stereo not drawn),?,?,-3%,?
CN(CC1CCCN(CCc2ccc(Cl)cc2)C1)C(=O)c1ccco1 (stereo not drawn),·,0%,2%,-16%
COC(=O)c1ccc(OC)c(CN2CCCN(Cc3cc(C)ccc3C)S2(=O)=O)c1,15µM*,14%,3%,-3%
COc1ccc(C2CC=C(C(C)=O)CN2S(=O)(=O)c2ccc(C)cc2)cc1 (stereo not drawn),·,·,8%,·
NC(=O)CC(NC(=O)c1ccccc1)c1ccc(N2CCN(c3ccccc3)CC2)c([N+](=O)[O-])c1 (stereo not drawn),?,-5%,-1%,?
Cc1cc(C)cc(OCC(=O)N2N=C(c3cccnc3)CC2(O)C(F)(F)F)c1 (stereo not drawn),?,-9%,0%[9.22 µM],23µM*
SMILES,ELG1 DNA repair,A549 tox,Nrf2 ARE act,Nrf2 block
CCN(CC(=O)Nc1ccc2c(c1)OCCO2)c1nc(-c2cccnc2)nc2ccccc12,13µM*,1%,1%,-3%
Cc1ccc([N+](=O)[O-])cc1-c1[nH]c(-c2ccc(O)c(O)c2)nc1-c1ccccc1,?,?,3%,21µM*
CCOC(=O)/C=c1\s/c(=C(\C#N)C(=O)NC)n(-c2ccccc2)c1=O,23%,3%,0%,11%
CC1(C)c2[nH]c3ccccc3c2C[C@@H]2C(=O)N(c3cc(F)ccc3F)C(=O)N21,·,-3%,4%,-20%
COc1ccc(NC(=O)CN(C)C(=O)CN2C(=O)C3CCCCC3C2=O)cc1 (stereo not drawn),3%,-6%,-1%,2%
Cc1cc2c(C)cc(=O)[nH]c2cc1NC(=O)CCl,?,19%,?,?
COc1ccc(CNC(=O)c2ccc(CS(=O)(=O)c3ccc(Br)cc3)o2)cc1,-8%,-1%,1%,?
Cc1ccc(NC(=O)COc2ccc(Br)cc2CO)cc1S(=O)(=O)N1CCOCC1,21µM*,-2%,-1%,?
CCn1nc(C(=O)Nc2cccc(S(=O)(=O)N3CCCC3)c2)c2ccccc2c1=O,?,-2%,1%,?
CC1(C)N=C(N)N=C(N)N1c1ccc(OCC(=O)Nc2ccccc2)c(Cl)c1,·,·,-1%,·
O=[N+]([O-])c1cc(-n2cnnn2)ccc1N1CCC(Cc2ccccc2)CC1,?,?,0%,10µM*
O=C(COC(=O)c1ccccc1-c1nc2ccccc2s1)Nc1ccccc1C(F)(F)F,23µM*,1%,0%,28%
Cc1ccccc1NC(=O)c1sc(NC(=O)COc2ccccc2)c(C#N)c1C,23µM*,-1%,0%[9.22 µM],?
Cc1ccc2oc(C(=O)Nc3ccc(S(=O)(=O)Nc4ncccn4)cc3)c(C)c2c1,12%,-6%,-1%,-17%
CCN1C(=O)/C(=C\c2cn(CCC#N)nc2-c2ccc(F)cc2)SC1=S,15µM*,-19%,0%,-10%
Cc1ccc(CNC(=O)Cc2ccc(Br)cc2)cc1,0%,-4%,0%,4%
NC[C@H](O)c1ccc(O)c(O)c1,?,-7%,3%,18%
Cc1[nH]c2ccccc2c1SCc1nnc(SCc2ccc(Cl)cc2)n1C,16µM*,-8%,0%,?
N#C/C(=N\Nc1ccc(S(=O)(=O)N2CCCCC2)cc1)C(N)=S,?,?,9%,?
COc1ccc(C2=NOC(Cn3nc(C(=O)NCc4cccs4)cc3-c3ccccc3)C2)cc1 (stereo not drawn),?,1%,3%,-15%
Cc1nc2ccccn2c1C(=O)N=Nc1c(O)n(CCC(C)C)c2ccccc12,9.2µM*,4%,0%,3%
CCOC(=O)c1cc(OC(=O)Cc2ccc(OC)c(S(=O)(=O)N3CCOCC3)c2)cc(C(=O)OCC)c1,·,·,0%,·
C=CC(=O)Nc1cccc(Oc2ccnc(Nc3ccc(N4CCN(C)CC4)cc3)n2)c1,·,1.6µM*,17%,?
O=C(CSc1ncnc2c1oc1ccccc12)c1cccs1,?,-3%,3.5µM*,?
CNS(=O)(=O)c1cccc(C(=O)OCC(=O)c2ccc3c(c2)OCCO3)c1,0%,-8%,0%,21µM*
COC(=O)C1=C(C)N(Cc2ccccc2)C(=S)N[C@H]1c1cccc(C(F)(F)F)c1,6%,-21%,1%,18µM*
CCOC(=O)c1ccc(NC(=O)C2Cc3ccccc3C(=O)O2)cc1 (stereo not drawn),·,-6%,0%,-16%
